Data from PubChem BioAssay (NCI).
Compounds without any hit were thinned out: in the full panel of roughly 79,000, 15% have a hit. Unmarked numbers belong to inactive results. Calls of active or inactive are those of the source. Rule as the data show it: active = growth inhibition above about 70%; inactive = the rest.

Experiments:
[1] = NCI Yeast Anticancer Drug Screen. Data for the rad50 strain (AID 155);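 also: 0% = growth of vehicle-only cultures of the same strain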; conditions: S. cerevisiae rad50 strain growth inhibition; at 50.0 µM; stronger effect = higher value
Summary of the method: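 Genetically altered yeast (DNA repair pathway); compound treatment; growth inhibition vs vehicle ctrl.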

[2] = NCI Yeast Anticancer Drug Screen. Data for the mec2-1 strain (AID 157); conditions: S. cerevisiae mec2-1 strain, at 50.0 µM, stronger effect = higher value
Summary of the method: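 Strain: mec2-1 (DNA repair/cell cycle alteration). Compound exposure, then growth measured; inhibition expressed relative to vehicle.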

[3] = NCI Yeast Anticancer Drug Screen. Data for the sgs1 mgt1 strain (AID 161);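 also: 0% = growth of cultures given vehicle only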; conditions: S. cerevisiae sgs1 mgt1 strain, at 50.0 µM, stronger effect = higher value
Summary of the method: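 Test agents were incubated with a DNA-repair-mutant yeast strain. Growth was then read and compared against vehicle-treated controls.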

[4] = NCI Yeast Anticancer Drug Screen. Data for the cln2 rad14 strain (AID 165);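 also: 0% = growth equal to vehicle treated cultures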; conditions: S. cerevisiae cln2 rad14 strain, at 50.0 µM, stronger effect = higher value
Summary of the method: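 Compounds are applied to the cln2 rad14 yeast strain, and growth is then compared with that of vehicle-treated cultures to give inhibition.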

[5] = NCI Yeast Anticancer Drug Screen. Data for the bub3 strain (AID 167); conditions: S. cerevisiae bub3 mutant strain, at 50.0 µM, stronger effect = higher value
Summary of the method: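 Yeast carrying a defined mutation is treated with each compound, and growth is compared with that of vehicle-exposed cells to give inhibition.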

[6] = NCI Yeast Anticancer Drug Screen. Data for the mlh1 rad18 strain (AID 175); conditions: S. cerevisiae mlh1 rad18 strain growth inhibition; at 50.0 µM; stronger effect = higher value
Summary of the method: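 Read-out is yeast growth inhibition, calculated against vehicle-only controls. The compound was applied to a strain engineered with DNA damage repair alterations.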

NC(N)=N/N=C/c1c(Cl)nc2n1CCS2
growth inhibition [1]: -7.35% | growth inhibition [2]: -32.2% | growth inhibition [3]: -9.5% | growth inhibition [4]: 3.5% | growth inhibition [5]: 22.4% | growth inhibition [6]: -6.8%

COc1cccc(C2NC(=O)c3c(n[nH]c3N)S2)c1O (configuration not stated)
growth inhibition [1]: -14.8% | growth inhibition [2]: -43.4% | growth inhibition [3]: -10.5% | growth inhibition [4]: -6.55% | growth inhibition [5]: 5.85% | growth inhibition [6]: -40.1%

C[N+](C)(C)CCC(=O)CC[N+](C)(C)C
growth inhibition [1]: 16.2% | growth inhibition [2]: -2.2% | growth inhibition [3]: 0.5% | growth inhibition [4]: -24.4% | growth inhibition [5]: 32.6% | growth inhibition [6]: 40.9%

C(=C\c1nc2ncccn2n1)/c1ccccc1
growth inhibition [1]: 16.4% | growth inhibition [2]: -2.75% | growth inhibition [3]: 6.55% | growth inhibition [4]: -20.9% | growth inhibition [5]: 4.6% | growth inhibition [6]: -14.3%

O=C1c2ccccc2-c2nc3cc4ccccc4cc3nc21
growth inhibition [1]: 20.1% | growth inhibition [2]: 15.6% | growth inhibition [3]: 22.5% | growth inhibition [4]: 5.85% | growth inhibition [5]: 11.4% | growth inhibition [6]: 74% (active)

O=C1C(Cl)C(c2ccccc2)N1n1cnc2ccccc2c1=O (configuration not stated)
growth inhibition [1]: -16.2% | growth inhibition [2]: -2.15% | growth inhibition [3]: -24.1% | growth inhibition [4]: -3.3% | growth inhibition [5]: 3.9% | growth inhibition [6]: -12.7%

CNC(=O)Nc1nnnc2ccccc12
growth inhibition [1]: 10.1% | growth inhibition [2]: 1.45% | growth inhibition [3]: -4.05% | growth inhibition [4]: -10.6% | growth inhibition [5]: -0.15% | growth inhibition [6]: 13.9%

COC(=O)/C=C(/C)c1ccccc1
growth inhibition [1]: 1.7% | growth inhibition [2]: 2.3% | growth inhibition [3]: 0.9% | growth inhibition [4]: 5.65% | growth inhibition [5]: 1.45% | growth inhibition [6]: -3.5%

O=C(NNC(=S)Nc1cccc(Cl)c1)c1ccncc1
growth inhibition [1]: 21.8% | growth inhibition [2]: 6.5% | growth inhibition [3]: 26.6% | growth inhibition [4]: 9.45% | growth inhibition [5]: 19.9% | growth inhibition [6]: -9.55%

NC(CC(F)(F)F)C(=O)O (configuration not stated)
growth inhibition [1]: 22.9% | growth inhibition [2]: 4.2% | growth inhibition [3]: 16.7% | growth inhibition [4]: 31.3% | growth inhibition [5]: -2.65% | growth inhibition [6]: 11.9%

COc1cc(OC)cc(C(NC(C)=O)NC(C)=O)c1
growth inhibition [1]: 5.45% | growth inhibition [2]: 2.55% | growth inhibition [3]: 7.7% | growth inhibition [4]: -31.2% | growth inhibition [5]: 1.5% | growth inhibition [6]: 17.1%

O=c1cc(C(O)C(O)C(O)C(O)CO)[nH]c(=O)[nH]1 (configuration not stated)
growth inhibition [1]: 2.4% | growth inhibition [2]: 7.1% | growth inhibition [3]: 9% | growth inhibition [4]: 24.9% | growth inhibition [5]: -5.05% | growth inhibition [6]: -4.6%

CCC(C(O)c1ccc(Cl)cc1)[N+](=O)[O-] (configuration not stated)
growth inhibition [1]: 29.9% | growth inhibition [2]: 21.7% | growth inhibition [3]: 35.9% | growth inhibition [4]: 3.05% | growth inhibition [5]: 4.65% | growth inhibition [6]: 43.7%

CC/C=C(\C)C(C#N)(CCC)C(=O)OCC (configuration not stated)
growth inhibition [1]: -1.8% | growth inhibition [2]: -34.1% | growth inhibition [3]: -20.9% | growth inhibition [4]: -0.75% | growth inhibition [5]: -25.6% | growth inhibition [6]: -31.7%

Oc1cc(CN2CCOCCOCCOCCOCC2)c(O)cc1CN1CCOCCOCCOCCOCC1
growth inhibition [1]: 7.85% | growth inhibition [2]: -11.8% | growth inhibition [3]: 8.9% | growth inhibition [4]: -49.1% | growth inhibition [5]: -8.3% | growth inhibition [6]: -14.1%

CCOC(OCC)C(N)=O
growth inhibition [1]: 2.75% | growth inhibition [2]: -12.1% | growth inhibition [3]: -1.6% | growth inhibition [4]: 11.3% | growth inhibition [5]: -6.3% | growth inhibition [6]: 2.65%

Cc1ccc(/C=C/C(=O)/C=C/c2ccc(C)cc2)cc1
growth inhibition [1]: 9.05% | growth inhibition [2]: 9.25% | growth inhibition [3]: 15.6% | growth inhibition [4]: -2.6% | growth inhibition [5]: 23.6% | growth inhibition [6]: 18.7%

CC1=C(C#N)C(C#N)(C#N)C(NN(C)C)C1 (configuration not stated)
growth inhibition [1]: 8.3% | growth inhibition [2]: 20.9% | growth inhibition [3]: 1.5% | growth inhibition [4]: -8.6% | growth inhibition [5]: -15.9% | growth inhibition [6]: -40%

CCCCCCCCCCCCCCCCCC(=O)Nc1nc(N)nc(N)n1
growth inhibition [1]: 11.1% | growth inhibition [2]: 15.1% | growth inhibition [3]: 3.6% | growth inhibition [4]: 18.6% | growth inhibition [5]: -5.15% | growth inhibition [6]: 6.15%

CCOc1ccccc1N
growth inhibition [1]: 8.75% | growth inhibition [2]: 16.2% | growth inhibition [3]: -34% | growth inhibition [4]: 9.5% | growth inhibition [5]: -32% | growth inhibition [6]: -20.1%

CCOC(=O)c1cn(C)c2c1C(=O)C(C(=O)OCC)CCN2C(=O)OCC (configuration not stated)
growth inhibition [1]: -1.5% | growth inhibition [2]: 9.15% | growth inhibition [3]: -11.8% | growth inhibition [4]: 8.95% | growth inhibition [5]: 1% | growth inhibition [6]: -19.6%

CN=S(=O)(OCCCCOS(=O)(=NC)c1ccc(C)cc1)c1ccc(C)cc1 (configuration not stated)
growth inhibition [1]: 10.6% | growth inhibition [2]: -14.4% | growth inhibition [3]: -26.4% | growth inhibition [4]: -22.8% | growth inhibition [5]: -23.4% | growth inhibition [6]: -71.5%

CCCOc1ccc(C(=O)C(=O)c2ccccc2)cc1
growth inhibition [1]: 13.4% | growth inhibition [2]: -0.2% | growth inhibition [3]: -3.95% | growth inhibition [4]: 0.8% | growth inhibition [5]: 11.4% | growth inhibition [6]: 7%

COC1OC(CCl)C(Cl)C(Cl)C1O (configuration not stated)
growth inhibition [1]: 17.7% | growth inhibition [2]: -7.85% | growth inhibition [3]: 4.55% | growth inhibition [4]: -44.2% | growth inhibition [5]: 5.9% | growth inhibition [6]: 4.8%

COc1ccc(C(C#N)N(C)C)cc1OC (configuration not stated)
growth inhibition [1]: -16.9% | growth inhibition [2]: -13.6% | growth inhibition [3]: 8% | growth inhibition [4]: -15.1% | growth inhibition [5]: 0.75% | growth inhibition [6]: 5.15%

CC(=O)OC1CCC(OC(C)=O)[C@H]2[C@@H]1[C@@H]1S[C@H]2c2ccccc21 (some centres not stated)
growth inhibition [1]: 1% | growth inhibition [2]: -1.55% | growth inhibition [3]: -0.45% | growth inhibition [4]: 11.1% | growth inhibition [5]: 12.2% | growth inhibition [6]: -1.15%

Cc1c([N+](=O)[O-])cc(C(=O)O)cc1[N+](=O)[O-]
growth inhibition [1]: 35.6% | growth inhibition [2]: -0.15% | growth inhibition [3]: 16.4% | growth inhibition [4]: -7.4% | growth inhibition [5]: 2.55% | growth inhibition [6]: 27.9%

O=C(O)C(=O)C(=O)O
growth inhibition [1]: -23% | growth inhibition [2]: -41.8% | growth inhibition [3]: -9.65% | growth inhibition [4]: -10.1% | growth inhibition [5]: -1.45% | growth inhibition [6]: -5.45%

O=S1(=O)CC(N2CCCCC2)C2=C(O1)c1ccccc1N(c1ccccc1)C2 (configuration not stated)
growth inhibition [1]: 1.8% | growth inhibition [2]: -16.9% | growth inhibition [3]: -11.1% | growth inhibition [4]: 16.9% | growth inhibition [5]: -0.4% | growth inhibition [6]: -26.1%

C=C(C)C(=O)O[C@H]1C[C@@]23O[C@@H]2CCC(=C[C@H]2OC(=O)C(=C)[C@H]12)COC3O (some centres not stated)
growth inhibition [1]: 16.8% | growth inhibition [2]: -12.6% | growth inhibition [3]: 14.8% | growth inhibition [4]: 9.45% | growth inhibition [5]: 7.7% | growth inhibition [6]: -22.8%

CC(=O)Oc1ccccc1/C=C1/C=C(c2ccccc2)OC1=O
growth inhibition [1]: 6.4% | growth inhibition [2]: -7.55% | growth inhibition [3]: -0.55% | growth inhibition [4]: -39.1% | growth inhibition [5]: -16.8% | growth inhibition [6]: 0.2%

CNC(=O)OCc1c(COC(=O)NC)c(-c2cccs2)n2c1CCC2
growth inhibition [1]: 42% | growth inhibition [2]: 39.5% | growth inhibition [3]: 23.1% | growth inhibition [4]: 30.8% | growth inhibition [5]: 27.1% | growth inhibition [6]: 40.7%

CCCOP(=O)(CCCP(=O)(OCCC)OCCC)OCCC
growth inhibition [1]: -8.4% | growth inhibition [2]: -9.6% | growth inhibition [3]: 0.5% | growth inhibition [4]: -25.6% | growth inhibition [5]: 6.2% | growth inhibition [6]: -12.5%

O=C(O)CSC(=S)c1ccccc1
growth inhibition [1]: 16.4% | growth inhibition [2]: 19.8% | growth inhibition [3]: 4% | growth inhibition [4]: -5.7% | growth inhibition [5]: -15.8% | growth inhibition [6]: -12.9%

C/C(=N/O)c1ccc[nH]1
growth inhibition [1]: -3.6% | growth inhibition [2]: 9% | growth inhibition [3]: -5.5% | growth inhibition [4]: 20.1% | growth inhibition [5]: 13.2% | growth inhibition [6]: 0.3%

CCOC(=O)N1c2ccccc2SC1C#N (configuration not stated)
growth inhibition [1]: 63.1% | growth inhibition [2]: 40.1% | growth inhibition [3]: 37.4% | growth inhibition [4]: 1.85% | growth inhibition [5]: 25.1% | growth inhibition [6]: 27.4%

CCOC(=O)C(=O)C(Cc1ccccc1)C(=O)OCC (configuration not stated)
growth inhibition [1]: 0.2% | growth inhibition [2]: -3.95% | growth inhibition [3]: 9.75% | growth inhibition [4]: -46.5% | growth inhibition [5]: 11.7% | growth inhibition [6]: -7.2%

CC(C)CSc1nc(N)nc2c1ncn2CC(C)C
growth inhibition [1]: -8.65% | growth inhibition [2]: -6.4% | growth inhibition [3]: 32.7% | growth inhibition [4]: -21.7% | growth inhibition [5]: 29.4% | growth inhibition [6]: 18.9%

Nc1cc2c(cc1[N+](=O)[O-])-c1cccc(F)c1C2
growth inhibition [1]: 63.6% | growth inhibition [2]: 7.65% | growth inhibition [3]: 0.65% | growth inhibition [4]: 10.8% | growth inhibition [5]: -9.15% | growth inhibition [6]: 33%

C=COCCC(C(=O)OCC)C(=O)OCC
growth inhibition [1]: 13.5% | growth inhibition [2]: 26.5% | growth inhibition [3]: 17.8% | growth inhibition [4]: 4.2% | growth inhibition [5]: 40.6% | growth inhibition [6]: 13.1%

Cc1nn(C(=O)c2ccc(Cl)cc2)c2c1C(c1ccccc1[N+](=O)[O-])SC(N)=N2 (configuration not stated)
growth inhibition [1]: -9.6% | growth inhibition [2]: -1.5% | growth inhibition [3]: 7.05% | growth inhibition [4]: 33% | growth inhibition [5]: 27.6% | growth inhibition [6]: -9.05%

Nc1cccc2sccc12
growth inhibition [1]: 4.25% | growth inhibition [2]: 5.15% | growth inhibition [3]: -3.85% | growth inhibition [4]: -4.1% | growth inhibition [5]: 11.9% | growth inhibition [6]: -3.35%
